TDP1 cell CPT – growth inhibition of DT40 Tdp1-/-;hTDP1 cells with camptothecin (screen for TDP1 inhibitors); Potency, µM (top dose mostly 46.2 µM), for inactives: top-dose activity change, negative = growth inhibition, hits mostly inhibitors; chicken DT40 Tdp1-/-;hTDP1 cells + 20 nM CPT, ATP luminescence, 48 h; 420,000 compounds, 12% hits; also: % is scaled to controls: 0 for no effect and ±100 for the full control effect; nearly all actives have a fitted effect of over 55% in size
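Chicken DT40 Tdp1-/- cells complemented with human TDP1, 400 cells/well, exposed to compounds plus 20 nM camptothecin for at least 48 h at 37 C; viability read as ATP content by CellTiter-Glo luminescence.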
TGFb inhibitor – TGF-b pathway inhibition; HepG2 CAGA-GFP TGF-b/SMAD3 reporter, GFP fluorescence, 18 h; TGF-beta stimulated, 500 pg/mL final; Potency, µM (top dose mostly 46.1 µM), for the others: at the highest dose activity, negative = inhibition, hits mostly inhibitors; 410,000 compounds, 1.2% hits; AID 588855; also: % is scaled to controls: 0 for no effect and ±100 for the full control effect; nearly all actives have a fitted effect of over 65% in size
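Inhibition of TGF-beta-driven CAGA-GFP reporter expression in HEPG2 cells is measured by cellular GFP fluorescence after 18 h stimulation with 500 pg/mL recombinant TGF-beta in 1% FBS medium at 37 degrees C.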
DT40 TDP1 no CPT – qHTS for Inhibitors of human tyrosyl-DNA phosphodiesterase 1 (TDP1): qHTS in cells in absence of CPT. DT40 Tdp1-/- hTDP1 cells, no CPT, ATP luminescence, 48 h. Potency, µM (series often up to 46.2 µM), for the others: at the highest dose activity change, negative = growth inhibition, usual class: inhibitors. 420,000 compounds, 15% hits; also: % is scaled to controls: 0 for no effect and ±100 for the full control effect; nearly all actives have a fitted effect of over 55% in size
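Luminescent ATP content (CellTiter-Glo) served as the growth readout. Knockout chicken DT40 cells expressing human TDP1 were exposed to compounds without camptothecin for a minimum 48 hr at 37 °C.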
HT1080-NT tox – kills 2HG-producing HT-1080-NT fibrosarcoma cells. HT-1080-NT fibrosarcoma viability, CellTiter-Glo ATP luminescence, 48 h. Potency, µM (titrated, usually from 46.1 µM), for the others: at the top dose activity, negative = less viability, actives largely listed as cytotoxic. 360,000 compounds, 1.6% hits. AID 686970;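 also: NT is the 2HG producing partner of a matched IDH1 knockdown line; 0% = DMSO-treated cells and -100% = media-only wells without cells; nearly all actives have a fitted effect of over 55% in size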
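Toxicity toward the 2HG-producing NT line was scored as %Activity, normalised to DMSO and no-cell wells, from CellTiter-Glo luminescence after 48 hours' treatment.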
HT1080 IDH1KD tx – kills HT-1080 cells with IDH1 knockdown | AID 686971 | Potency, µM (series often up to 46.1 µM), for the others: at the highest dose activity, negative = toxicity, most hits filed as cytotoxic | HT-1080 IDH1 knockdown viability, ATP luminescence, 48 h | 360,000 compounds, 2% hits;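 also: 0% = DMSO wells and -100% = cell-free medium wells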
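In this qHTS, HT-1080 cells depleted of IDH1 are exposed for 48 h at 37 °C to compound titrations. Toxicity is scored from CellTiter-Glo luminescence, with DMSO as full viability and medium alone as none.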
HepG2 viability – kills HepG2 cells in TGF-b inhibitor counter-screen. 410,000 compounds, 0.76% hits. HepG2 CAGA-GFP viability, ATP luminescence, 18 h. Potency, µM (doses to about 46.1 µM), for inactives: top-dose activity change, negative = cytotoxicity, hits mostly cytotoxic. AID 588856
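CellTiter-Glo luminescence gave cytotoxicity after 18 hours at 37 degrees C. The cells were HepG2 CAGA-GFP in 1% FBS DMEM, stimulated with 500 pg/mL TGF-beta after compound addition. %Activity was normalised to no-cell wells (complete cell-killing) and DMSO (no toxicity), and curves were fitted and classified.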
* = called active by the depositor; u = inconclusive; x = no result given; ! = not confirmed by another sample; [ ] = another dose, or the depositor's remark. In the library only some 17% were active in any assay of this set; here they are far more common. Calls follow the shape of the dose curve; as a rule, active = well fitted curve in the direction sought with a large enough effect; inconclusive = small, poorly fitted or top-dose-only effect, or another doubt; inactive = no such curve, though single readings can be large; an effect the other way counts as inactive or inconclusive. Potency is read from the fitted curve at half-maximal effect.

SMILES | TDP1 cell CPT | TGFb inhibitor | DT40 TDP1 no CPT | HT1080-NT tox | HT1080 IDH1KD tx | HepG2 viability
CC1CN(c2ccc([N+](=O)[O-])c3cccnc23)CC(C)N1 (configuration not stated) | -21% | -2% | 23µM* | -28% | -26% | -9%
CCc1ccc(-c2cc(C(F)(F)F)n3nc(C(=O)Nc4c(C)nn(Cc5ccc(F)cc5)c4C)cc3n2)s1 | u | u | 23µM* | 6% | u | 1%
O=C(CN1CC(c2ccccc2)CC1=O)Nc1ccc(F)cc1 (configuration not stated) | 2.9µM* | -13% | -15% | 11% | 7% | -2%
O=[N+]([O-])c1cccc(CN2CC=C(c3ccc(F)cc3)CC2)c1 | u | -20% | u | 0% | 15% | -36%
COC(=O)C1=C(c2cc3ccccc3s2)C[C@@H]2CC[C@H]1N2C(=O)N1CCC(O)CC1 | 15µM* | 0% | 23µM* | 20% | 0% | -6%
COc1ccc(NC(=O)C(Cc2ccccc2)NS(=O)(=O)c2ccc3c(c2)oc(=O)n3C)c(OC)c1 (configuration not stated) | -9% | 0% | -20% | x | x | 1%
NNC(=O)CP(=O)(c1ccccc1)c1ccccc1 | u | -1% | 12µM*! | 9% | -1% | -2%
Cc1ccccc1Nc1c(-c2ccc(Br)cc2O)nc2sccn12 | u | -27% | u | x | x | -24%
O=C1C(c2ccccc2)=C(N2CC2)c2ccccc21 | u | 2% | u | 5% | -4% | 5%
COc1ccc(-c2c3c(=O)n(C)c(=O)n(C)c3c3n2-c2ccccc2NC3c2ccccc2OC)cc1 (configuration not stated) | 10µM* | u | 15µM* | x | x | -7%
COc1cc(OC)cc(-c2sc3ccc(OC)cc3c2-c2ccc(OCCN3CCOCC3)cc2)c1 | u | 18% | u | -18% | -20% | -22%
N#CCCn1cc(C(=O)Nc2ccccc2Br)c(-c2ccc([N+](=O)[O-])cc2)n1 | -23% | 4% | u | -13% | -20% | 6%
CN1CCN(c2oc(-c3ccc(COc4ccccc4)o3)nc2C#N)CC1 | u | 43% | u | x | x | -27%
C[C@H]1C/C=C/[C@H]2[C@H](O)[C@H](C)[C@@](C)(O)[C@H]3[C@H](Cc4ccccc4)NC(=O)[C@]32[C@H](O)/C=C/[C@](C)(O)C1 | 3.7µM* | -19% | 8.2µM* | -30% | u | -30%
Cc1cc(C=C2C(=O)NC(=S)NC2=O)c(C)n1C1CCCC1 | 15µM* | -6% | u | -22% | u | -30%
COc1ccc(-c2nc3ccccc3c(=O)n2-c2ccc(OC)cc2)cc1 | u | -5% | u | 0% | -8% | -8%
O=C(O)[C@H]1[C@H]2CN[C@H](C(=O)O)[C@H]21 | -6% | x | -22% | x | x | x
O=C(NC(O)C(Cl)(Cl)Cl)NC(O)C(Cl)(Cl)Cl (configuration not stated) | 7% | x | -17% | x | x | x
Nc1nonc1-n1nnc(C(=O)N/N=C/c2ccc3c(c2)OCO3)c1CSc1ccccc1 | 2% | 29% | 10% | 9% | -3% | 10%
Cc1ccc(C(=O)Nc2ccc(S(=O)(=O)N3CCC(c4nc5ccccc5s4)CC3)cc2)cc1 | u | -21% | u | x | x | -6%
Cc1ccc(CCNC(=O)Cn2nc(C)c3c(C)n(-c4ccc(C)cc4)nc3c2=O)cc1 | 23µM* | 0% | u | x | x | -12%
Cc1cc(=O)oc2c(C)c(OCC(=O)N3CCC(C(=O)O)(c4ccccc4)CC3)ccc12 | -12% | -2% | -14% | -3% | -4% | 11%
Cn1c(=O)c2c(-c3ccccc3)n3c(c2n(C)c1=O)C(c1cc(Cl)ccc1O)Nc1ccccc1-3 (configuration not stated) | 9.2µM* | -46% | 15µM* | x | x | -24%
O=c1oc(Cl)c(Cl)c2ccccc12 | 3.3µM* | 0% | 2.9µM* | 14% | -3% | -3%
CC(=O)N1CCCc2cc(S(=O)(=O)N3CCCC(C(=O)N4CCN(c5ccccc5F)CC4)C3)ccc21 (configuration not stated) | 3.7µM* | -24% | 5.8µM* | x | x | -14%
